SMILES strings stand for the structures. Out of some 68,000 compounds screened, about 2,700 (4%) showed an effect of 50% or more. Shown is part of a subset that was picked to be rich in strong results.

For this assay, the system named is Plasmodium berghei. Nature of the assay: Screen against P. berghei liver stage (PbLuc), transformed with Luciferase, at 2uM. The conditions noted are these: tested at 2 uM. The assay is classed as functional, HepG2.
Turning to `CNc1cc2c(nn1)CCN(C(=O)c1cc(C)n(C3CC3)c1C)C2`, the INHIBITION stood at 26.06%. On to `O=C(NCC1Cn2nnc(-c3ccsc3)c2CO1)c1ccc[nH]1` (centres undefined), for which the INHIBITION is 34.16%. Regarding `Cc1ccncc1NC(=O)C1CSc2ncc(C)c(=O)n2C1` (centres undefined), the INHIBITION is 13.95%. In the case of `FC(F)(F)c1ccnc(N2CCCC(N3CCOCC3)C2)c1` (centres undefined), the INHIBITION is 60.13%. For `CO[C@H]1CN(C(=O)c2cccc(C)n2)CC[C@@]12CCCO2` the value was 19.91%. For `Cc1cccc(-c2nc(C)nn2CC(=O)NC(C)C)c1` the value was -15.28%; for `Cc1ccc(CCN2CCC(N(C)Cc3noc(C4CC4)n3)C2)cc1` (centres undefined), 54.85%. For `O=C(Nc1cc(CCC2CCN(CCO)CC2)ccn1)c1ccccn1` the value was 35.19%; for `c1cncc(-c2ccc3c(c2)C2(CC3)CCN(c3nncs3)CC2)c1`, 12.3%. With `O=C1Nc2ccccc2CC12CCCN2Cc1ccc(F)cc1` (centres undefined), the INHIBITION stood at -0.14%.

As to `COC(=O)c1ccc2ccn(CC3COCCO3)c(=O)c2c1` (centres undefined), the INHIBITION is 21%. Regarding `CCOc1cccc2c1OCC(=O)N(c1ccc3c(c1)OCCO3)C2`, the INHIBITION was found to be 67.29%. Under `CCS(=O)(=O)N1C[C@@H]2CN(Cc3cccs3)CCO[C@@H]2C1` stands -20.67%. As for `Cc1cc(C(=O)N2CC[C@@H](O)[C@@H]2Cc2ccccc2)no1`, the INHIBITION is on record as 19.42%. For `Cc1n[nH]c(C2CN(CC(=O)NCCc3ccsc3)CCO2)n1` (centres undefined) the value was 50.74%; for `COCCc1ncc(CN2C[C@@H](C(=O)O)[C@H](C(C)C)C2)cn1`, -59.6%; for `CC(C)NC(=O)N1CCCC2(CCCCN2)C1` (centres undefined), 21.75%. On to `CCc1cc(NC(=O)C(c2cccc(F)c2)N2CCOCC2)[nH]n1` (centres undefined), for which the INHIBITION was 35.36%. As for `Cc1cnc(N)c(C(=O)C2CCN(C(=O)C3CCC3)CC2)c1`, the INHIBITION was determined as 61.16%. Under `O=C(c1c[nH]c(=O)c(Cl)c1)N1CCc2ccccc2C1` stands -15.11%; under `Cc1nnc(CN(Cc2ccc(Cl)c(Cl)c2)C(C)C)o1`, 55.36%. On to `CC(C)c1nc2c(n1C)CCN(CC(=O)Nc1cccnc1)C2`, for which the INHIBITION is listed as -14.17%. For `O=S(=O)(NC1=NCN(CCc2cccs2)CN1)c1ccc(F)cc1` the value was 36.15%. Consider `CCc1nn(C)c2[nH]nc(NC(=O)c3cccnc3OCC(C)C)c12`, for which the INHIBITION is recorded as 5.94%. On to `O=C1NCCN1C1CCCN(Cc2coc(-c3ccc(F)cc3)n2)C1` (centres undefined), for which the INHIBITION was found to be 60.21%. For `CC(=O)N1CC[C@H](c2nnc(Cc3c[nH]c4ccccc34)o2)C1` the value was 26.01%; for `CCc1nccn1C1CCCN(C(=O)c2ccc3c(c2)OCCO3)C1` (centres undefined), -14.17%; for `c1cnc(N2CCC(OCCN3CCCCC3)C2)nc1` (centres undefined), 56.47%.

In the case of `COc1cc(-n2cccc2)c(Cl)cc1C(=O)NS(C)(=O)=O`, the INHIBITION was found to be 1.06%.

For `COCCN(Cc1ccccn1)C(=O)Nc1cccnc1N1CCCC1`, the INHIBITION is listed as -40.03%. For `Cc1ccc(N2CC[C@H]3O[C@@H](C(=O)N4CCCO4)CC[C@H]32)nn1` the value was -28.58%. Under `CCn1cnnc1CNC(=O)c1ccc(Cl)cc1F` stands 39.32%.

Turning to `COc1ccccc1-n1nc(C(C)C)nc1Cc1nnc(N)s1`, the INHIBITION is 49.32%. Under `CCOC(=O)c1n[nH]cc1CN1CCOC(Cc2ccccc2)C1` (centres undefined) stands -30.18%; under `Cc1cc(-c2ccc(C(C)N3CCCCC3)cc2)cnc1N` (centres undefined), 69.99%; under `CCN(CC)C(=O)[C@@H]1C[C@H](N)CN1C(=O)c1cc2c([nH]c1=O)CCC2`, 22.89%. For `O=C(NCc1ccncc1)N(Cc1ccccc1F)C1CC1` the value was 14.83%; for `CCn1nc(C)cc1C(=O)N1CCC(Nc2ccc(C)nn2)CC1`, -7.05%; for `CC(C)C(=O)N1Cc2ccccc2CC2(CCCCN2C)C1` (centres undefined), 6.2%.

Consider `O=C(N1CCCC1)N1CCN(c2ccc(Cl)nn2)C(=O)C1`, for which the INHIBITION was 11.51%.

Regarding `CC(C)(C)SCC(=O)NC(C)(C(N)=O)c1cccc(Cl)c1` (centres undefined), the INHIBITION worked out at -20.64%. Under `CN1C[C@@H](NC(=O)c2ccccc2)C[C@H]1c1nc(-c2cnccn2)no1` stands 23.26%; under `CCN(C(=O)c1cc(C)nc2ccccc12)C1CC(=O)NC1=O` (centres undefined), 10.93%; under `O=C(NCCN1CCOCC1)c1ccc(-n2ccc3ccccc32)s1`, 52.4%. In the case of `CCNC(=O)[C@@H]1C[C@H](NC(=O)c2cc(=O)[nH]c3ccc(C)cc23)CN1C`, the INHIBITION is recorded as 24.44%. Under `Cc1cc(C(N)=O)nc(C2(C)CCCN2Cc2cnn(C)c2C)n1` (centres undefined) stands 40.31%. Under `NC(=O)N1CC(OCc2cccc3ccccc23)C1` stands 5.98%; under `COCC1CN(CC2CC2)Cc2nn(CC3CC3)cc21` (centres undefined), 11.34%; under `CC(C)[C@@H]1CN(C(=O)NCc2ccco2)C[C@H]1NS(=O)(=O)N(C)C`, 28.95%. `CCN1CCN(C)C(=O)C12CCN(Cc1cccc(C)c1)CC2`: the INHIBITION came out at 60.6%. Under `CCC(C)(C)NC(=O)CN(Cc1cccc(O)c1)C1CCC(O)CC1` (centres undefined) stands 6.85%. With `CS(=O)(=O)N1CCC(NC(=O)COc2ccc(Cl)c(Cl)c2)CC1`, the INHIBITION turned out to be -34.45%. On to `COCCOc1cccc(C(=O)N2CCCCC2c2nccs2)c1` (centres undefined), for which the INHIBITION was 4.41%. `Cc1cnn(CC2CN(Cc3nccn3CC(F)(F)F)CCO2)c1` (centres undefined): the INHIBITION is 36.64%.

For the origin of these results see ChEMBL document CHEMBL4513216, “Probing the Open Global Health Chemical Diversity Library for Multistage-Active Starting Points for Next-Generation Antimalarials” (ACS Infect Dis, 2020).
